Assay [1] concerns Wnt5a (protein binding on small-molecule microarray). Briefly: Wnt5a binders on small-molecule microarray, primary screen, biophysical, 635/667 nm fluorescence (AID 1142).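 Further: fluorescence read at 667 nm with signal to noise per printed feature.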 The following applies: 635 nm fluorescence, higher = more signal.
The nature of assay [2]: cell viability in Huh7 cells, primary screen, cytotoxicity control for HCV replication inhibitor project, CellTiter-Glo luminescence, basal, 48 h (AID 1143).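 Further: Huh7 hepatoma cells carrying a hepatitis C replication reporter with no stimulus; test concentration not given here.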 The settings on record: Huh7 HCV replicon, higher = more signal, called active from +8 up or from −8 down. (Cellular ATP, detected with luciferase, serves as a proxy for viable cell number.)
A short description of assay [3]: P. aeruginosa biofilm formation inhibitors, primary screen, PAO1 strain, BacTiter-Glo luminescence, LB-PBS (AID 1144). The following applies: 12 h, higher = more signal.
Assay [4] is described as follows: CREB reporter modulators without forskolin, primary screen, cell-based, PC12, CRE-LacZ reporter, unstimulated (AID 1145). The following applies: no forskolin, luminescence, 4.5 h, higher = more signal, called active from +8 up or from −8 down.
Assay [5] is described as follows: CREB reporter modulators under forskolin, primary screen, cell-based, PC12, CRE-LacZ reporter, forskolin-stimulated (AID 1146).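 Further: PC12 cells with 6xCRE LacZ reporter stimulated by forskolin 10 µM; beta-galactosidase reporter signal reflecting CREB driven transcription.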 The following applies: luminescence, 4.5 h, higher = more signal, called active from +8 up or from −8 down.
Assay [6] has as its target Streptavidin (Streptomyces avidinii) (UniProt P22629). Put plainly: streptavidin binders on small-molecule microarray, primary screen, artefact control for SMM compound annotation, biophysical, 635/667 nm fluorescence (AID 1147).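 Further: signal reflects streptavidin binding to arrayed compounds as a control protein.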 The settings on record: streptavidin binding, higher = more signal.
Assay [7] can be described thus: small-molecule binders of probe aInhba, primary screen, biochemical, small-molecule microarray, 635/667 nm fluorescence (AID 1148).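 Further: score merges 667nm spot fluorescence with signal-to-noise for antibody binding to printed compounds.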 The settings on record: higher = more signal.
The target of assay [8] is Torsin-1A (Homo sapiens) (UniProt O14656). Put plainly: torsin A binders from cell lysate, primary screen, small-molecule microarray, wild-type, 635/667 nm (AID 1149). The settings on record: COS7 hTOR1A-WT lysate, 635 nm fluorescence, higher = more signal.
Assay [9] shares this target. Briefly: small-molecule binders of mutant TOR1A in lysate, primary screen, cell lysate, small-molecule microarray, COS7 lysate, 635/667 nm fluorescence (AID 1150).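 Further: score pools 667 nm emission and signal to noise measuring lysate protein binding.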 The settings on record: COS7 hTOR1A mutant lysate, 635 nm fluorescence, higher = more signal.
Assay [10] has as its system Sonic hedgehog protein (Shh). Briefly: small-molecule binders of Shh protein, primary screen, biochemical, small-molecule microarray, 635/667 nm fluorescence (AID 1151).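 Further: Shh protein binding to compounds spotted on small-molecule microarray slides; score combines spot fluorescence intensity with signal-to-noise across triplicate slides.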 The following applies: small-molecule microarray binding, 635 nm fluorescence; higher = more signal.
The nature of assay [11]: E. coli DRC41 culture turbidity changes, primary screen, E. coli filamentation inducer project, strain DRC41, OD650, 48 h (AID 1152).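 Further: E. coli MC1000 strain DRC41 lacking acrAB efflux pump and sulA.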 The following applies: E. coli DRC41 (acrAB sulA), higher = more signal, called active from +8 up or from −8 down.
Assay [12] in a line: small-molecule binders of probe aLefty1, primary screen, biochemical, small-molecule microarray, 635/667 nm fluorescence (AID 1153).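 Further: score merges spot fluorescence with signal-to-noise ratio from the scanned slide images.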 The settings on record: higher = more signal.
The nature of assay [13]: PSAC antagonists in infected red cells, primary screen, cell-based, P. falciparum Indochina, OD700, 1 h (AID 1154). The following applies: P. falciparum Indochina infected RBC osmotic lysis, higher = more signal, called active from +8 up or from −8 down.
The nature of assay [14]: PSAC antagonists in infected red cells, primary screen, cell-based, P. falciparum Indochina, OD700, 2 h (AID 1155).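 Further: lysis reports solute entry through the parasite surface anion channel PSAC; channel blockers reduce lysis of infected cells.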 The following applies: P. falciparum Indochina infected erythrocytes, osmotic lysis OD700; higher = more signal, called active from +8 up or from −8 down.
Assay [15] is described as follows: osmotic lysis modulators in infected erythrocytes, primary screen, PSAC antagonist project, cell-based, P. falciparum Indochina, OD700, 3 h (AID 1156). The following applies: higher = more signal, called active from +8 up or from −8 down.
Assay [16] is described as follows: PSAC antagonists in infected red cells, primary screen, cell-based, P. falciparum Indochina, OD700, 18 h (AID 1157). The following applies: P. falciparum Indochina infected erythrocytes, osmotic lysis OD700, 18 h; higher = more signal, called active from +8 up or from −8 down.
Assay [17] is described as follows: modulators of S6 phosphorylation in cells, primary screen, cell-based, A549, cytoblot, luminescence, serum-stimulated (AID 1158).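 Further: serum-stimulated A549 lung adenocarcinoma cells; signal is phosphorylated S6 detected by cytoblot immunostaining with HRP secondary.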 The settings on record: A549 phospho-S6 cytoblot, 5 h, higher = more signal.
Assay [18] has as its target NADPH oxidase 2 (Homo sapiens) (UniProt P04839). Put plainly: NOX2-dependent H2O2 signal modulators, primary screen, NOX inhibitor project, cell-based, HEK293-NOX2, PMA-stimulated, Amplex Red fluorescence (AID 1159). Further: test concentration not given here. The settings on record: 45 min, higher = more signal, called active from +8 up or from −8 down.
The target of assay [19] is NADPH oxidase 4 (Homo sapiens) (UniProt Q9NPH5). Put plainly: NOX4-dependent H2O2 signal modulators, primary screen, NOX inhibitor project, cell-based, HEK293-NOX4, tetracycline-induced, Amplex Red fluorescence (AID 1160). The settings on record: 45 min, higher = more signal, called active from +8 up or from −8 down.
The target in assay [20] is NADPH oxidase 5 (Homo sapiens) (UniProt Q96PH1). Put plainly: NOX5-dependent H2O2 signal modulators, primary screen, NOX inhibitor project, cell-based, HEK293-NOX5, Amplex Red fluorescence (AID 1161). The settings on record: HEK293-NOX5, ionomycin, 45 min, higher = more signal.

Active and inactive are the calls of the source. Unless noted, how the calls were made is not given here.

Chain of NADPH oxidase 2 (Homo sapiens) (P04839 whole entry, looked up): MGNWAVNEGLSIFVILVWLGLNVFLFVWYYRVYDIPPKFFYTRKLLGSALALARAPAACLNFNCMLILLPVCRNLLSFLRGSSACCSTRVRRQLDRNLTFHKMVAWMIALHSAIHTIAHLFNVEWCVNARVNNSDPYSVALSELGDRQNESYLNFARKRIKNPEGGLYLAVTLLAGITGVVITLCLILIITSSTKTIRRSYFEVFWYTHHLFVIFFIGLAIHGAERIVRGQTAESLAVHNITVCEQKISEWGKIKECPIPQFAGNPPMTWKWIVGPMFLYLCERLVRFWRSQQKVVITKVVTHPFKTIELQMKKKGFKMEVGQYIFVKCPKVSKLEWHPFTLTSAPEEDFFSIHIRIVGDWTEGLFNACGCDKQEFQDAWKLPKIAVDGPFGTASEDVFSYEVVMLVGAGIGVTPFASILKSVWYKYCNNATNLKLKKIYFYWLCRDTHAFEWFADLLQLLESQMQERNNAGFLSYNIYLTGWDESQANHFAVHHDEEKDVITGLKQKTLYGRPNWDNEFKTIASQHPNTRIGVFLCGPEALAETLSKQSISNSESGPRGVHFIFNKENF
Chain of NADPH oxidase 5 (Homo sapiens) (Q96PH1 whole entry, looked up): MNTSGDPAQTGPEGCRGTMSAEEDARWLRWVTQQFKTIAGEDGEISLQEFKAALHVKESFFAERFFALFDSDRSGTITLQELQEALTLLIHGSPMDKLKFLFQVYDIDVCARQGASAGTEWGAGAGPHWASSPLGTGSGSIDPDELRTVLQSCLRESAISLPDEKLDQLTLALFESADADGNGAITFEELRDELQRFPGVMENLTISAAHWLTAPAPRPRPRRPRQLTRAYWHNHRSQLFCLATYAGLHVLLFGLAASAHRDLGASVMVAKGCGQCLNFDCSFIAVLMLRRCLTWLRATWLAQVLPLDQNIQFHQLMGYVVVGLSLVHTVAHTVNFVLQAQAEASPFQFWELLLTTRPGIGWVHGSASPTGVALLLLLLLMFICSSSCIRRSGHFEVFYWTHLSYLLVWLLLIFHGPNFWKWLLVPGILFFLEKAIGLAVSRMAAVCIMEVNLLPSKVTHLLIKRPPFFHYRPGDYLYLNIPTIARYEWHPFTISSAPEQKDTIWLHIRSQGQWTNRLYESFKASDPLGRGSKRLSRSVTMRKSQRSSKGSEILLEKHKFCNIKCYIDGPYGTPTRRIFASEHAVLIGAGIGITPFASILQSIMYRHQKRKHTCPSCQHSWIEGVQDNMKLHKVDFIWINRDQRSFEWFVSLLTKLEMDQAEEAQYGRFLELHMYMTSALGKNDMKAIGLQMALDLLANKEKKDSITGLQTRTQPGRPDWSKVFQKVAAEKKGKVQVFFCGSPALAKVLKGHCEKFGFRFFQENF
Chain of Streptavidin (Streptomyces avidinii) (P22629 whole entry, looked up): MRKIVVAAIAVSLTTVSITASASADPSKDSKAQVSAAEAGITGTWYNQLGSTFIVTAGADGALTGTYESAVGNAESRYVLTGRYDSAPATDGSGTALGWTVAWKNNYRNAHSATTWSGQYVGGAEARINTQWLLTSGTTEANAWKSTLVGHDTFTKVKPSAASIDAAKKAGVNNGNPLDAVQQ
Chain of Torsin-1A (Homo sapiens) (O14656 whole entry, looked up): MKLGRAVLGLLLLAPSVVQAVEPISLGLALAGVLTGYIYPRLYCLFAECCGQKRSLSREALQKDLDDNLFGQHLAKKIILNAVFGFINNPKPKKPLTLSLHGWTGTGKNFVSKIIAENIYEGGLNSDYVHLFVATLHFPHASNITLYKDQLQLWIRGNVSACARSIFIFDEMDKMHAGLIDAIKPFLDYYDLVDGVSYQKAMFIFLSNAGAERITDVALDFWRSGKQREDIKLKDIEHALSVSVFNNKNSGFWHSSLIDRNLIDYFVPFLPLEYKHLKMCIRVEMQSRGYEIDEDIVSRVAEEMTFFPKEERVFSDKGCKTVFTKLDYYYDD
Chain of NADPH oxidase 4 (Homo sapiens) (Q9NPH5 whole entry, looked up): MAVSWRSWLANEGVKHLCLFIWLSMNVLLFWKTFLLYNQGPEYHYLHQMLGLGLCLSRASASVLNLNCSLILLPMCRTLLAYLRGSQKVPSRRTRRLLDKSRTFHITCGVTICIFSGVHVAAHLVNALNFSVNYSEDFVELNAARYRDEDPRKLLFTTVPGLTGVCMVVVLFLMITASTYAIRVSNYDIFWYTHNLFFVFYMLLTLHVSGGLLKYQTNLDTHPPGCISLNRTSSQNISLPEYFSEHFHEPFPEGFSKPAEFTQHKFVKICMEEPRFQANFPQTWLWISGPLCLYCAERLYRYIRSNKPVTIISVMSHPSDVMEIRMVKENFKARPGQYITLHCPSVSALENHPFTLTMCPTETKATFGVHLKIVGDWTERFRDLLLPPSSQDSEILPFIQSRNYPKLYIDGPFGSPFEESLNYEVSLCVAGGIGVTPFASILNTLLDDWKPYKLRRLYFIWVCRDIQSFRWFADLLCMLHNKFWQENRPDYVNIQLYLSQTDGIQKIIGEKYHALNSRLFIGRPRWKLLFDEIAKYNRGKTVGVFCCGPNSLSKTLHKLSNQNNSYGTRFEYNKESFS

In the case of `COCCOC(=O)N1C(=O)[C@@]2(c3cc(C#CCCO)ccc31)[C@H](C(N)=O)[C@H]1C(=O)O[C@H](c3ccccc3)[C@H](c3ccccc3)N1[C@@H]2c1ccccc1OCCO`, the composite z-score in assay [1] worked out at 0.119; in [6], 0.612; in assay [7] it was 0.017; with Torsin-1A (Homo sapiens) [8] it was 0.69; with Torsin-1A (Homo sapiens) [9], 0.791; in assay [10], 1.13. Further, the composite z-score in assay [12] was -0.147. The z-score is -3.54 (inactive) in [2]; 0.00875 (inactive) in assay [3]; 0.0695 (inactive) in assay [4]; -0.29 (inactive) in assay [5]; -0.3 (inactive) in assay [11]; 12.2 (active) in assay [13]. The z-score in [14] is 2.47 (inactive); in assay [15], 1.99 (inactive); in assay [16], 0.68 (inactive); in assay [17], 1.02; in assay [18], 1.51 (inactive); in assay [19], 0.755 (inactive). The z-score in assay [20] was determined as 0.594.
For the molecule `CN(C)CCCC[C@@H]1NC(=O)[C@H]2C[C@@H](C(=O)O)[C@@H](c3ccc(O)cc3)N2C1=O`, the composite z-score in assay [1] amounted to 0.938; in [6], 3.44; in assay [7], 1.98; with Torsin-1A (Homo sapiens) [8] it was 2.77; with Torsin-1A (Homo sapiens) [9] it was 3.27; in assay [10], 2.17. The composite z-score in assay [12] was determined as 2.57. Moreover, the z-score in assay [2] was -2.41 (inactive); in assay [3] it was 0.294 (inactive); in [4] it was 0.419 (inactive); in assay [5], -0.457 (inactive); in assay [11] it was 2.2 (inactive); in assay [13], 3.21 (inactive). Also, the z-score in assay [14] is 0.73 (inactive); in [15], -2.43 (inactive); in assay [16] it was -0.849 (inactive); in assay [17] it was 0.651; in assay [18] it was 0.485 (inactive); in [19], -1.06 (inactive). Also, the z-score in assay [20] was determined as 1.4.
With `C[C@@H]1ON(c2ccccc2)[C@H](c2ccccc2)[C@H]1C(=O)O`, the composite z-score in assay [1] was -0.0071; in [6] it was 0.0265; in assay [7], 0.134; with Torsin-1A (Homo sapiens) [8], 0.404; in the assay with Torsin-1A (Homo sapiens) [9], -0.115; in assay [10], 1.01. In [12], this molecule had a composite z-score of 0.106. Further, the z-score in assay [2] was 0.343 (inactive); in [3], -0.525 (inactive); in [4] it was 0.308 (inactive); in assay [5] it was 0.411 (inactive); in [11] it was -0.0929 (inactive); in assay [13], 0.348 (inactive). Also, the z-score in [14] was -0.299 (inactive); in assay [15] it was -0.142 (inactive); in assay [16], -0.136 (inactive); in [17] it was 0.0366; in assay [18] it was -0.436 (inactive); in assay [19], 0.24 (inactive). In assay [20], the z-score stood at 0.46.
Regarding `COC(=O)C(CC#Cc1ccc2c(c1)[C@]1(C(=O)N2)[C@H](c2ccccc2OCCO)N2[C@H](c3ccccc3)[C@H](c3ccccc3)OC(=O)[C@H]2[C@@H]1C(=O)N1CCc2cc(OC)c(OC)cc2C1)C(=O)OC`, the composite z-score is 0.237 in assay [1]; 1.11 in assay [6]; -0.138 in assay [7]; 0.757 with Torsin-1A (Homo sapiens) [8]; 0.674 in the assay with Torsin-1A (Homo sapiens) [9]; 1.82 in assay [10]. In assay [12], the composite z-score stood at 0.0215. The z-score in [2] was -3.09 (inactive); in assay [3], -0.888 (inactive); in assay [4], -0.0515 (inactive); in assay [5] it was 0.509 (inactive); in assay [11], 0.447 (inactive); in [13] it was 3.28 (inactive). The z-score in assay [14] is 2.24 (inactive); in assay [15], 2.54 (inactive); in [16], 1.25 (inactive); in assay [17], -0.033; in assay [18] it was 1.74 (inactive); in assay [19], 1.52 (inactive). In assay [20], this molecule showed a z-score of 1.73.
Consider `O=C1N(Cc2ccccc2)c2ccccc2C[C@@]12COC(c1ccc(OCCCO)cc1)=N2`, for which the composite z-score in assay [1] was 0.82; in assay [6], 0.431; in [7] it was 0.397; in the assay with Torsin-1A (Homo sapiens) [8], 0.492; with Torsin-1A (Homo sapiens) [9], 1.03; in assay [10], 0.383. The molecule also came in with a composite z-score in assay [12] of 0.391. Moreover, the z-score was -3.39 (inactive) in assay [2]; -0.576 (inactive) in [3]; 2.41 (inactive) in assay [4]; -0.914 (inactive) in assay [5]; 0.0226 (inactive) in [11]; 25.5 (active) in assay [13]. The z-score is 10.1 (active) in assay [14]; 3.4 (inactive) in assay [15]; 1.33 (inactive) in assay [16]; 0.255 in assay [17]; -0.231 (inactive) in assay [18]; -0.221 (inactive) in assay [19]. Moreover, in assay [20], the z-score is -1.79.

These data come from PubChem BioAssay.
